SMILES strings stand for the structures. “And” between values parts separate entries of the source, which are not always exact repeats. Equal values may be shown once. Results filed as inconclusive are left out. Entries that show only a call come without a potency. A structure can be active in one record and inactive in another. The source made the active and inactive calls. Calls follow the shape of the dose curve; as a rule, active = well fitted cell-killing curve with a large enough effect in the repeat runs; inconclusive = weak or mixed curves, or effect the other way; inactive = no such curve, though single readings can be large or run the other way. Starred links: 1 amine or outer side, 2 acyl side, 3 side chain; linkers in the order of their positions; H or OH if unused. Positions of bridges follow the written chain, without caps; N, C: chain ends. Non-standard residues stand in square brackets, D forms with d. Residues, ends and D or L forms follow the SMILES beside them. Chains are numbered I, II in the order given. Actinocin(9to1) = Cc1c2oc3c(C)ccc(C(=O)[*:1])c3nc-2c(C(=O)[*:2])c(N)c1=O; NMeV = CN[C@H](C(=O)O)C(C)C; Sar = CNCC(=O)O
Potency is read from the fitted curve at half-maximal effect.

The test is described as follows: Caspase-3/7 induction in CHO-K1 cells by small molecules, qHTS cell viability counter screen (AID 1346979). Also: nearly all actives have a fitted effect of over 35% in size. To be noted: CellTiter-Fluor fluorescence, 17 h; series mostly up to 92.4 µM. The text has this: National Center for Advancing Translational Sciences [NCATS]
NIH Chemical Genomics Center [NCGC]
U.S. Environmental Protection Agency [EPA]
National Institutes of Environmental Health Sciences [NIEHS]
National Toxicology Program [NTP]
U.S. Food and Drug Administration [FDA]
Apoptosis is a process of programmed cell death and plays a central role in the development of multicellular organisms. It is a highly regulated process and induces cell death by activating caspases, which are the members of cysteine aspartic acid-specific protease (caspase) family. Caspases involved in apoptosis are classified by their mechanism of action as initiator caspases (caspase-2, -8, -9 and -10) and executioner caspases (caspase-3, -6, and -7). Inhibition of apoptosis results in number of cancers, autoimmune diseases, inflammatory diseases and viral infection. To identify small molecule compounds that induce apoptosis, a homogeneous, luminescent Caspase-Glo 3/7 assay was used. Wild type CHO-K1 cells were used to screen Tox21 libraries for identifying caspase-3/7 activity inducers. Also cytotoxicity of the compounds was tested in parallel by measuring the cell viability using CellTiter-Fluor assay system in the same wells.
Tox21 Assay Protocol Summary:
CHO-K1 cells were dispensed at 1,500 per well in 5uL of culture medium into white solid bottom 1536-well plates (Corning Life Sciences, Corning, NY) using a Multidrop Combi (Thermo Scientific, Waltham, MA) dispenser. The assay plates were incubated at 37 C and 5% CO2 for 5hr, and then 23nL of compounds dissolved in DMSO and positive control were transferred using a Pintool station (Wako, San Diego, CA). The assay plates were incubated at 37C and 5% CO2 for 17hr. For cytotoxicity read, after 16hr incubation at 37C, 1uL CellTiter-Fluor reagent (Promega Corporation, Madison, WI) was added to each well of the assay plates using Flying Reagent Dispenser (FRD, Aurora Discovery, San Diego, CA). After 1hr incubation at 37C and 5% CO2, the fluorescence signal was quantified using a ViewLux plate reader (PerkinElmer, Shelton, CT).
(In qHTS, concentration-response curves come from the screen itself.)
Consider `Cc1cccc(O)c1C`, for which the Potency entry is “inactive”.

As to `Cc1c2oc3c(C)ccc(C(=O)N[C@@H]4C(=O)N[C@H](C(C)C)C(=O)N5CCC[C@H]5C(=O)N(C)CC(=O)N(C)[C@@H](C(C)C)C(=O)O[C@@H]4C)c3nc-2c(C(=O)N[C@@H]2C(=O)N[C@H](C(C)C)C(=O)N3CCC[C@H]3C(=O)N(C)CC(=O)N(C)[C@@H](C(C)C)C(=O)O[C@@H]2C)c(N)c1=O` (I: T[dV]P[Sar][NMeV] / II: T[dV]P[Sar][NMeV]; ester I:1-I:C, II:1-II:C; linker I:N-II:N via Actinocin(9to1)), the Potency was 375 nM (active) and 188 nM (active).

For `CC(C)(C)c1cc(C(C)(C)C)c(O)c(C(C)(C)C)c1`, the Potency result is “inactive”.

Take `CCN(CC)CCOc1ccc(/C(=C(\Cl)c2ccccc2)c2ccccc2)cc1`: the Potency is 55.6 µM (active).

Take `CCn1cc(C(=O)O)c(=O)c2cc(F)c(N3CCNC(C)C3)c(F)c21` (stereo not given): the Potency result is “inactive”.

As to `C#CC(C)(CC)OC(=O)c1ccccc1C(=O)O` (stereo not given), the Potency entry is “inactive”.

As for `Cc1cccc2n[nH]nc12`, the Potency entry is “inactive”.

Turning to `CCCCC(CC)COC(=O)CC(C(=O)OCC(CC)CCCC)S(=O)(=O)O` (stereo not given), the Potency was 52.4 µM (active).

Take `CC(=O)CC(=O)Nc1ccc2[nH]c(=O)[nH]c2c1`: the Potency entry is “inactive”.

With `O=C(O)c1cn(-c2ccc(F)cc2)c2cc(N3CCNCC3)c(F)cc2c1=O`, the Potency result is “inactive”.

For the compound `CN1C(=O)c2ccc([N+](=O)[O-])cc2C1=O`, the Potency result was “inactive”.

Take `Oc1c(Cl)cc(Cl)c(Cl)c1Cc1c(O)c(Cl)cc(Cl)c1Cl`: the Potency was 6.09 µM (active) and 15.4 µM (active) and 8.41 µM (active).

`CC(=O)OCC1=C(C(=O)O)N2C(=O)[C@@H](NC(=O)Cc3cccs3)[C@H]2SC1`: the Potency entry was “inactive”.

`CCN(CC)C(=O)Nc1ccc(OCC(O)CNC(C)(C)C)c(C(C)=O)c1` (stereo not given): the Potency result was “inactive”.

Consider `CC(COc1ccccc1)N(CCCl)Cc1ccccc1` (stereo not given), for which the Potency entry was “inactive”.

With `Cc1cc(Cc2cc(C)cc(C(C)(C)C)c2O)c(O)c(C(C)(C)C)c1`, the Potency is 27.4 µM (active) and 54.5 µM (active).

On to `Cc1c(O)cccc1C(=O)N[C@@H](CSc1ccccc1)[C@H](O)CN1C[C@H]2CCCC[C@H]2C[C@H]1C(=O)NC(C)(C)C`, for which the Potency was 5.95 µM (active) and 10.6 µM (active).

Consider `NCCO`, for which the Potency entry is “inactive”.

In the case of `c1cc(C(c2ccc(OCC3CO3)cc2)C(c2ccc(OCC3CO3)cc2)c2ccc(OCC3CO3)cc2)ccc1OCC1CO1` (stereo not given), the Potency result was “inactive”.

As to `O=C(O)CP(=O)(O)O`, the Potency result was “inactive”.

For the compound `O=C(Cl)c1cccc(C(=O)Cl)c1`, the Potency result is “inactive”.

Consider `NC(N)=Nc1nc(CSCC/C(N)=N/S(N)(=O)=O)cs1`, for which the Potency result was “inactive”.

Consider `NC12CC3CC(CC(C3)C1)C2`, for which the Potency entry is “inactive”.

For the compound `O=C1CC2(CCCC2)CC(=O)N1CCCCN1CCN(c2ncccn2)CC1`, the Potency was 54.5 µM (active) and inactive.

Turning to `CCCNC(C)C(=O)Nc1ccccc1C` (stereo not given), the Potency entry was “inactive”.

Regarding `N[C@@H]1CONC1=O`, the Potency entry was “inactive”.

Turning to `NC(Cc1ccc(Cl)cc1)C(=O)O` (stereo not given), the activity change, negative = cytotoxicity was 10.4% [at 0.349 µM] (inactive).

For `Cc1ccc(S(=O)(=O)Oc2ccc(N=Nc3ccc(-c4ccc(N=Nc5c(O)ccc6cc(S(=O)(=O)O)cc(S(=O)(=O)O)c56)c(C)c4)cc3C)cc2)cc1`, the Potency is 15.4 µM (active) and 10 µM (active).

Consider `CC1=CC(=O)c2ccccc2C1=O`, for which the Potency is 24.3 µM (active) and 21.1 µM (active).

Take `CN(C)c1ccc(C(=C2C=CC(=[N+](C)C)C=C2)c2ccccc2)cc1`: the Potency is 596 nM (active) [middle of 4 runs].

As for `COC(=O)c1cccc(C(=O)OC)c1`, the Potency result was “inactive”.

Take `CC(C)(C)c1ccc(O)c(C(C)(C)C)c1`: the Potency is 60.9 µM (active) and 54.5 µM (active).

In the case of `CCN(CC)C(=S)SSC(=S)N(CC)CC`, the Potency is 137 nM (active) and 62.6 nM (active) and 376 nM (active).

For `O=C(O[C@@H]1Cc2c(O)cc(O)cc2O[C@@H]1c1cc(O)c(O)c(O)c1)c1cc(O)c(O)c(O)c1`, the Potency was 30.7 µM (active) and 52.5 µM (active).

Regarding `O=S(=O)(O)c1ccc2nc(-c3ccccc3)[nH]c2c1`, the Potency result was “inactive”.

Regarding `OCCOCCN1CCN(C(c2ccccc2)c2ccc(Cl)cc2)CC1` (stereo not given), the Potency is 53.8 µM (active) and inactive.

`CCCCN(CCO)CCCC`: the Potency result was “inactive”.

For `CCCCCCCCCCCCCCCCCl`, the activity change, negative = cytotoxicity is -2.27% [at 19 µM] (inactive).

`[Cl][In]([Cl])[Cl]`: the Potency entry was “inactive”.

Take `CNC1(C)C2CCC(C2)C1(C)C` (stereo not given): the Potency result is “inactive”.

Values taken from PubChem BioAssay (Tox21).
